From PubChem
Shown are actives, neighbours in structure and some others; about 9% of the full set was active somewhere.
JMJD2A Tudor inh: qHTS Assay for Inhibitors of JMJD2A-Tudor Domain; 390,000 tested, 4.4% active; Lysine-specific demethylase 4A (Homo sapiens), O75164; AID 504339, 2011; AlphaScreen JMJD2A-Tudor / H3K4me3 peptide binding; Potency, µM (highest dose often 114 µM), for inactives: top-dose activity change, negative = inhibition, hits mostly inhibitors; also: % is scaled to controls: 0 for no effect and ±100 for the full control effect; nearly all actives have a fitted effect of over 50% in size
PLK1 PBD block: qHTS for Inhibitors of PLK1-PDB (polo-like kinase 1 - polo-box domain): Primary Screen. Plk1 PBD binding of FITC phosphopeptide, fluorescence polarization. Potency, µM, inactives show max response, negative = inhibition, actives largely listed as inhibitors. 360,000 tested, 2.8% active; also: series mostly up to about 57 µM; % is scaled to controls: 0 for no effect and ±100 for the full control effect; nearly all actives have a fitted effect of over 65% in size
G9a block: qHTS Assay for Inhibitors of Histone Lysine Methyltransferase G9a. Histone-lysine N-methyltransferase EHMT2 (Homo sapiens), Q96KQ7. G9a H3K9 monomethylation, AlphaScreen, 2 h. Potency, µM (titrated, usually from 102 µM), inactives show at the top dose activity, negative = inhibition, actives largely listed as inhibitors. 350,000 tested, 8.8% active. AID 504332, 2011; also: % is scaled to controls: 0 for no effect and ±100 for the full control effect; nearly all actives have a fitted effect of over 75% in size
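Compounds were preincubated with 20 nM G9a for 15 min, after which biotinylated H3K9 peptide (500 nM) and SAM (20 uM) started a 2 h room-temperature reaction. Monomethylated product was quantified by antibody-based AlphaScreen chemiluminescence.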
ALOX12 inh: Primary qHTS assay for inhibitors of human arachidonate 12S-lipoxygenase (ALOX12): Round 2; Polyunsaturated fatty acid lipoxygenase ALOX12 (Homo sapiens), P18054; purified 12hLO, xylenol orange hydroperoxide absorbance; Potency, µM (doses to about 108 µM), for the others: top-dose activity change, negative = inhibition, usual class: inhibitors; 580,000 tested, 1.1% active; also: % is scaled to controls: 0 for no effect and ±100 for the full control effect
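Purified human 12hLO at 150 nM in 25 mM Hepes, 0.01% Triton X-100, pH 7.0, preincubated 15 min at room temperature with compound. Reaction started with 40 uM arachidonic acid, 30 min at room temperature. Hydroperoxide measured by Fe-xylenol orange, 573/405 nm absorbance ratio.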
HP1b binding inh: HTS for Inhibitors of HP1-beta Chromodomain Interactions with Methylated Histone Tails. AID 540317, 2011. Potency, µM (series often up to 114 µM), for inactives: top-dose activity change, negative = inhibition, usual class: inhibitors. AlphaScreen HP1-beta / biotin-H3K9me3 peptide binding. 390,000 tested, 0.56% active; also: nearly all actives have a fitted effect of over 70% in size
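HP1-beta protein (50 nM final) preincubated 30 min at room temperature with biotinylated H3(1-18)K9me3 peptide (50 nM) in PBS pH 7.4, 0.01% Tween-20, then compound added for 30 min. AlphaScreen streptavidin donor/nickel chelate acceptor beads (10 ug/mL final), 30 min dark, luminescence read.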
BAZ2B block: qHTS Assay for Inhibitors of BAZ2B | AlphaScreen BAZ2B-H3K14Ac peptide displacement | Potency, µM (titrated, usually from 114 µM), without a hit: at the top dose activity change, negative = inhibition, actives largely listed as inhibitors | 360,000 tested, 4.4% active | AID 504333, 2011; also: % is scaled to controls: 0 for no effect and ±100 for the full control effect; nearly all actives have a fitted effect of over 60% in size
Target sequence (Q9UIF8 whole entry, looked up): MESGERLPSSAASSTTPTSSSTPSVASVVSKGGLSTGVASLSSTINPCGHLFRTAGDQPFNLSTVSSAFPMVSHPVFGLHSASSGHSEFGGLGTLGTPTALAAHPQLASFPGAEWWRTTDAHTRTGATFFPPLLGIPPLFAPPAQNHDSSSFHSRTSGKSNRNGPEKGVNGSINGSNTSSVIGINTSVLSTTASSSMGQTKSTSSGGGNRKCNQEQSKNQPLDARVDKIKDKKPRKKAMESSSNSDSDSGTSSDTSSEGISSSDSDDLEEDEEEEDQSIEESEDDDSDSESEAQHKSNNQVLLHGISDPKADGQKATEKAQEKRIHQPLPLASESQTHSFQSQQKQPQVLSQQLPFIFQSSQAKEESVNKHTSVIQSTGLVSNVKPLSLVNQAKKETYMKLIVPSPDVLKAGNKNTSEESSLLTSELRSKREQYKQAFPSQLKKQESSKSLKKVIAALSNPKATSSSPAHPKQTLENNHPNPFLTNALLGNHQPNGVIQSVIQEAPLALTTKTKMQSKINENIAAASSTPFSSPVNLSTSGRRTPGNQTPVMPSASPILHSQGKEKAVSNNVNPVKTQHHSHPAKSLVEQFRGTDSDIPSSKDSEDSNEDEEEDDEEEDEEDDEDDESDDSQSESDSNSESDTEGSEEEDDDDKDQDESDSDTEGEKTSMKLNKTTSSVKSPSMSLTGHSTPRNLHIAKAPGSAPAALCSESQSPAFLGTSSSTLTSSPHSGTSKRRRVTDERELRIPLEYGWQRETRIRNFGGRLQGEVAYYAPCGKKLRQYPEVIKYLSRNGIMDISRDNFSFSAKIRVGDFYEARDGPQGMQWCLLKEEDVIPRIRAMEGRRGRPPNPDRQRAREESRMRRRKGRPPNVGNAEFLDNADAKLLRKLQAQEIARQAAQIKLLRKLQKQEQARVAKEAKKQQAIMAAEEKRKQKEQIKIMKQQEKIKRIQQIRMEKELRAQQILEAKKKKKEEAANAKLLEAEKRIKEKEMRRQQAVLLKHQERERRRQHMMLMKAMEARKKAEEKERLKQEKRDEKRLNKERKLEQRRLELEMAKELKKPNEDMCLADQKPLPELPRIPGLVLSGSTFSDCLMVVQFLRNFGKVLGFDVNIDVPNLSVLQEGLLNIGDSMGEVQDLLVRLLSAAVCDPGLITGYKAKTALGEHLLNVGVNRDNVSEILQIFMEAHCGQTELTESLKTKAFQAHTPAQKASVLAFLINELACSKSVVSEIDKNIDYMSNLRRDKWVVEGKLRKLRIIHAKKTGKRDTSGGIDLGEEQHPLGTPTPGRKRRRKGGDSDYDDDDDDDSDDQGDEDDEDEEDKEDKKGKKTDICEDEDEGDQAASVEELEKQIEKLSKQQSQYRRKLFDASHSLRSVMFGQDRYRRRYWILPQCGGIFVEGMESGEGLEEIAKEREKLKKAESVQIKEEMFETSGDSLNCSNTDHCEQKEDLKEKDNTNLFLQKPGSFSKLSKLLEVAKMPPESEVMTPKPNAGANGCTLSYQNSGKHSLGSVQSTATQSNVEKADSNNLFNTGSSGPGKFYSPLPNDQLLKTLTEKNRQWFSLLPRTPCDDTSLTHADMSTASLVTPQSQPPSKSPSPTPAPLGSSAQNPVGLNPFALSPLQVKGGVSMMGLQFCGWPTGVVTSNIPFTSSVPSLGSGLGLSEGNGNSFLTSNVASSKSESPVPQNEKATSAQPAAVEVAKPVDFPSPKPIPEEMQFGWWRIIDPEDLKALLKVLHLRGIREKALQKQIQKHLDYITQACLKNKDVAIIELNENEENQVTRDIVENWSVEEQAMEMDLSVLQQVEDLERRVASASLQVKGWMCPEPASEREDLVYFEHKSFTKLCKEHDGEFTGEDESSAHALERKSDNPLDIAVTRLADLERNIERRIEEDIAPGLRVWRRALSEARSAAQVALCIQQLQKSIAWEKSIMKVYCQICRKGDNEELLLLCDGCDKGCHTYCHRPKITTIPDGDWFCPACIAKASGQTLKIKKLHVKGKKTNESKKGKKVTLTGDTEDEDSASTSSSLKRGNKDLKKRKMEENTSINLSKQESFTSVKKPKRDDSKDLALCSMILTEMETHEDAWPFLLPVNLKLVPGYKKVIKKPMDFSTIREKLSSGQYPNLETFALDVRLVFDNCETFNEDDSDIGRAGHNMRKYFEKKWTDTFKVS
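Protein-peptide AlphaScreen: BAZ2B 50 nM, b-H3K14Ac 50 nM, 1x PBS pH 7.4 + 0.01% Tween-20. Preincubation 30 min RT; cpd 30 min RT (top 110 uM); beads 20 min RT, light-protected.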
Numbers without * were called inactive; ? = inconclusive; . = not tested or not shown; [ ] = dose if it differs, or a comment. Calls follow the shape of the dose curve; as a rule, active = well fitted curve in the direction sought with a large enough effect; inconclusive = small, poorly fitted or top-dose-only effect, or another doubt; inactive = no such curve, though single readings can be large; an effect the other way counts as inactive or inconclusive. Potency is read from the fitted curve at half-maximal effect.

SMILES	JMJD2A Tudor inh	PLK1 PBD block	G9a block	ALOX12 inh	HP1b binding inh	BAZ2B block
O=C(CSc1ccc2ccccc2c1)Nn1cnnc1	8.6%	-7.9%	7.6%[12.7 µM]	0.0%	34.4%	-3.1%
C=CCOc1cccc(C2/C(=C(\O)c3ccc(F)cc3)C(=O)C(=O)N2CCN(C)C)c1 (stereo not drawn)	-14.5%	-19.1%	?	?	52.9%	-4.7%
Cc1ccc(Cc2c(-c3ccc(Br)cc3)nc3ccc(Cl)cn23)cc1	.	-0.6%	.	35.5µM*	.	.
O=[N+]([O-])c1cc(-c2ncccn2)c([N+](=O)[O-])s1	-23.7%	2.67µM*	28.2µM*	-27.9%	19.7%	?
O=C(CSCc1ccc(Cl)cc1)N1CCOCC1	2.7%	4.7%	8.8%	0.5%	37.3%	3.1%
Cc1cc(/C=C2\SC(=S)NC2=O)cc(C)c1O	-31.4%	19.5%	39.8µM*	0.0%	-5.6%	?
O=C(CCl)N(Cc1cc(=O)[nH]c2ccccc12)c1ccccc1	-28.9%	-9.5%	39.8µM*	?	6.2%	-4.4%
N#Cc1ccc(-c2nc3ccc(Cl)cn3c2Cc2cccc(Cl)c2)cc1	.	-10.8%	.	35.5µM*	.	.
Cc1nc2ccccc2c(=O)n1/N=C/c1ccco1	-10.0%	-4.1%	2.7%	31.2%	39.8%	0.9%
O=C(O)/C=C/c1ccc(S(=O)(=O)Nc2ccc(OCc3ccccc3)cc2)cc1	-10.9%	-1.2%	16.7%[59 µM]	-24.2%	27.0%	-28.1%
COc1cc(CNc2ccc3[nH]c(=O)[nH]c3c2)ccc1OCc1ccccc1F	?	-3.4%	?	?	-8.2%	-35.0%
Cc1ccc(N/N=C/C=C/c2ccccc2[N+](=O)[O-])c(C)c1	.	.	.	15.8µM*	.	.
O=S(=O)(N=C(NS(=O)(=O)c1ccc(Cl)cc1)c1ccccc1)c1ccc(Cl)cc1	-21.9%	-11.6%	.	-19.1%	11.9%	.
COc1cc2c(cc1Cl)/C(=C\CCN(C)C)c1ccccc1S2	?	-26.8%	?	?	?	?
CCC1(c2ccccc2)CN(C)C1=O (stereo not drawn)	.	-7.7%	.	1.9%	.	.
Cc1cc(C)c[n+](CC(=O)c2ccc(-c3ccccc3)cc2)c1	-17.2%	-9.2%	50.1µM*	-25.6%	21.7%	19.2%
CC(C)C(c1nnnn1Cc1ccc(F)cc1)N1CCN(c2ccc(O)cc2)CC1 (stereo not drawn)	39.8µM*	-9.3%	12.6µM*	?	70.8µM*	-33.4%
COc1ccc(CN2CCN(C(=O)c3ccco3)CC2)c(OC)c1OC	25.1µM*	2.4%	.	0.0%	?	.
CCOc1ccc(/C=C2\SC(=S)N(N3C(=O)C4CC4C3=O)C2=O)cc1 (stereo not drawn)	?	-1.3%	39.8µM*	-8.1%	-21.4%	-24.8%
CC(=O)/C=C/c1ccccc1O	-10.0%	-13.8%	-3.6%	-8.4%	15.5%	-1.1%
O=C1c2cccc(NCCNCCO)c2C(=O)c2cccc(NCCNCCO)c21	35.5µM*	-9.2%	.	1.5%	?	.
CCOC(=O)c1ccc(N=C2C(=S)N(c3ccc(C(=O)OCC)cc3)C(=N)N2/N=C/c2ccccc2)cc1	?	?	3.98µM*	-23.6%	-40.7%	-3.0%
Cc1ccc2c(c1)C1NC(=S)NC(C)(O2)C1C(=O)Nc1ccc(Cl)cc1 (stereo not drawn)	-8.9%	-25.6%	17.6%	28.2µM*	28.8%	-7.3%
Cc1ccc(CNC(=S)Nc2ccccc2Cl)cc1	.	.	.	44.7µM*	.	.
CC1=CC2=NC(=O)/C(=C\c3cccn3CCOc3cc(C)cc(C)c3)C(=N)N2O1	?	-0.4%	39.8µM*	-2.5%	-10.2%	?
